# Source: the supplement of paper PMC10849652
# About 7,900 targets were measured; listed, in parts, are those with a hit and a random draw of the rest. About 0.6% of all pairs of compound and target were hits. Unmarked numbers belong to inactive results.
# Assays:
# Experiment in all cases: log2 fold change, soluble protein after heating vs DMSO (PISA); higher = thermal stabilisation; K562 cells, 10 uM, 30 min; active = over 0.2 and 3.5 SD of the protein, either way, in both replicates (recomputed)
# [1] = compound: CC1=C(C=C(C=C1)NC(=O)C2=CC(=CC=C2)C(C)(C)C#N)NC3=CC4=C(C=C3)N=CN(C4=O)C
# Procedure, shortened: (§1)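 Aliquots of K562 cells (2×10^6 cells/mL) treated with 10 μM compound for 30 min were heated for 3 min over 48°C-58°C. After pooling and extraction in PBS with 0.5% NP-40 at 4°C, soluble protein from a 21,000xg, 90 min spin was quantified by TMTpro 16plex LC-MS/MS with channel sums equalised. Thermal stability is expressed against control samples, from duplicates, as a log2 fold change.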
# [2] = compound: CC1=C(C=C(C=C1)NC(=O)C2=CC(=CC=C2)N(C)C)NC(=O)C3=CC=C(C=C3)O
# Procedure, shortened: as §1
# [3] = compound: CC1=CC=C(C=C1)SC2=C3C=C(SC3=CN=C2)C(=O)N
# Procedure, shortened: as §1
# [4] = compound: CC1=NC(=CC=C1)C2=C(N=C(N2)C(C)(C)C)C3=CC4=NC=CN=C4C=C3
# Procedure, shortened: as §1
# [5] = compound: CCCCN(Cc1ccc(C(=O)NO)cc1)C(=O)Nc1ccccc1 [Nexturastat A]
# Procedure, shortened: as §1
# [6] = compound: CCCS(=O)(=O)Nc1ccc(F)c(C(=O)c2c[nH]c3ncc(-c4ccc(Cl)cc4)cc23)c1F [vemurafenib]
# Procedure, shortened: as §1
# [7] = compound: CCCS(=O)(=O)Nc1ccc(F)c(C(=O)c2c[nH]c3ncc(Cl)cc23)c1F
# Procedure, shortened: as §1
# [8] = compound: CCCc1cc(C)[nH]c(=O)c1CNC(=O)c1cc(-c2ccnc(N3CCN(C)CC3)c2)cc2c1cnn2C(C)C
# Procedure, shortened: as §1
# [9] = compound: CCN(CC)Cc1ccc2cc(COC(=O)Nc3ccc(C(=O)NO)cc3)ccc2c1 [givinostat]
# Procedure, shortened: as §1
# [10] = compound: CCN(CCCOc1ccc2c(Nc3cc(CC(=O)Nc4cccc(F)c4)[nH]n3)ncnc2c1)CCOP(=O)(O)O [barasertib]
# Procedure, shortened: as §1
# [11] = compound: CC[C@@H]1C(=O)N(C)c2cnc(Nc3ccc(C(=O)NC4CCN(C)CC4)cc3OC)nc2N1C1CCCC1
# Procedure, shortened: as §1
# [12] = compound: CC[C@@H]1C(=O)N(C)c2cnc(Nc3ccc(C(=O)N[C@H]4CC[C@H](N5CCN(CC6CC6)CC5)CC4)cc3OC)nc2N1C(C)C [volasertib]
# Procedure, shortened: as §1
# [13] = compound: CC[C@H](C)N1C=C(C2=C(C=C(C=C21)C3=CN=C(C=C3)N4CCNCC4)C(=O)NCC5=C(C=C(NC5=O)C)C)C
# Procedure, shortened: as §1
# [14] = compound: CC[C@H](C)[C@@H](C(=O)N[C@@H]([C@@H](C)O)C(=O)N[C@@H](CC(C)C)C(=O)[C@]1(CO1)C)NC(=O)[C@H]([C@@H](C)CC)N(C)C(=O)C [epoxomicin]
# Procedure, shortened: as §1
# [15] = compound: CCn1c(C(=O)N(C2CC2)C2CC2)cc2c3c(ncn3C)c(Nc3cc(C)n(C)n3)nc21
# Procedure, shortened: as §1
# [16] = compound: CCn1cc(-c2ccnc3[nH]c(-c4cccc(CN(C)C)c4)cc23)c(-c2ccc(NC(=O)N(C)C)cc2)n1
# Procedure, shortened: as §1
# [17] = compound: CN(C)CC(=O)Nc1ccc2[nH]c(=O)c3ccccc3c2c1
# Procedure, shortened: as §1
# [18] = compound: CN(CCOC1=CC=C(C=C1)C[C@H]2C(=O)NC(=O)S2)C3=CC=CC=N3 (racemic) [rosiglitazone]
# Procedure, shortened: as §1
# [19] = compound: CN1C2=C(C3=C1C(=O)N(N=C3)CC4=CC(=CC=C4)N)SC(=C2)S(=O)C
# Procedure, shortened: as §1
# [20] = compound: CN1CCC(CNc2ccc3ncc(-c4cccc(OC(F)(F)F)c4)n3n2)CC1
# Procedure, shortened: as §1
# Chain of UniProt O75030 (O75030 whole entry, looked up): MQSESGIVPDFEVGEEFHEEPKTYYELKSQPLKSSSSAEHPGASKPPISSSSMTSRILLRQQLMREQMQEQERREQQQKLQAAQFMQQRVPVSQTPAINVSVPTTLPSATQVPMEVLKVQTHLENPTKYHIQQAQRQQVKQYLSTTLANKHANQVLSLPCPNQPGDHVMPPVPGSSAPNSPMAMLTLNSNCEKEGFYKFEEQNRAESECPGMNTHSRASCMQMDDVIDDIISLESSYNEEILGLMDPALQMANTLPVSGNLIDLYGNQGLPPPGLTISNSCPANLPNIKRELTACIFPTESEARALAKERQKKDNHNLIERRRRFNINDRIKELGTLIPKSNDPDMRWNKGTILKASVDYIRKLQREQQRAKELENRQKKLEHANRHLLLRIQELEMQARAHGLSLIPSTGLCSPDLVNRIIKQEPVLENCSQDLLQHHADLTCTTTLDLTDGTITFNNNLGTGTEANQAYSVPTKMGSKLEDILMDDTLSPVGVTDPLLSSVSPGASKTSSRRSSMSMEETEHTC
# Chain of UniProt P30414 (P30414 whole entry, looked up): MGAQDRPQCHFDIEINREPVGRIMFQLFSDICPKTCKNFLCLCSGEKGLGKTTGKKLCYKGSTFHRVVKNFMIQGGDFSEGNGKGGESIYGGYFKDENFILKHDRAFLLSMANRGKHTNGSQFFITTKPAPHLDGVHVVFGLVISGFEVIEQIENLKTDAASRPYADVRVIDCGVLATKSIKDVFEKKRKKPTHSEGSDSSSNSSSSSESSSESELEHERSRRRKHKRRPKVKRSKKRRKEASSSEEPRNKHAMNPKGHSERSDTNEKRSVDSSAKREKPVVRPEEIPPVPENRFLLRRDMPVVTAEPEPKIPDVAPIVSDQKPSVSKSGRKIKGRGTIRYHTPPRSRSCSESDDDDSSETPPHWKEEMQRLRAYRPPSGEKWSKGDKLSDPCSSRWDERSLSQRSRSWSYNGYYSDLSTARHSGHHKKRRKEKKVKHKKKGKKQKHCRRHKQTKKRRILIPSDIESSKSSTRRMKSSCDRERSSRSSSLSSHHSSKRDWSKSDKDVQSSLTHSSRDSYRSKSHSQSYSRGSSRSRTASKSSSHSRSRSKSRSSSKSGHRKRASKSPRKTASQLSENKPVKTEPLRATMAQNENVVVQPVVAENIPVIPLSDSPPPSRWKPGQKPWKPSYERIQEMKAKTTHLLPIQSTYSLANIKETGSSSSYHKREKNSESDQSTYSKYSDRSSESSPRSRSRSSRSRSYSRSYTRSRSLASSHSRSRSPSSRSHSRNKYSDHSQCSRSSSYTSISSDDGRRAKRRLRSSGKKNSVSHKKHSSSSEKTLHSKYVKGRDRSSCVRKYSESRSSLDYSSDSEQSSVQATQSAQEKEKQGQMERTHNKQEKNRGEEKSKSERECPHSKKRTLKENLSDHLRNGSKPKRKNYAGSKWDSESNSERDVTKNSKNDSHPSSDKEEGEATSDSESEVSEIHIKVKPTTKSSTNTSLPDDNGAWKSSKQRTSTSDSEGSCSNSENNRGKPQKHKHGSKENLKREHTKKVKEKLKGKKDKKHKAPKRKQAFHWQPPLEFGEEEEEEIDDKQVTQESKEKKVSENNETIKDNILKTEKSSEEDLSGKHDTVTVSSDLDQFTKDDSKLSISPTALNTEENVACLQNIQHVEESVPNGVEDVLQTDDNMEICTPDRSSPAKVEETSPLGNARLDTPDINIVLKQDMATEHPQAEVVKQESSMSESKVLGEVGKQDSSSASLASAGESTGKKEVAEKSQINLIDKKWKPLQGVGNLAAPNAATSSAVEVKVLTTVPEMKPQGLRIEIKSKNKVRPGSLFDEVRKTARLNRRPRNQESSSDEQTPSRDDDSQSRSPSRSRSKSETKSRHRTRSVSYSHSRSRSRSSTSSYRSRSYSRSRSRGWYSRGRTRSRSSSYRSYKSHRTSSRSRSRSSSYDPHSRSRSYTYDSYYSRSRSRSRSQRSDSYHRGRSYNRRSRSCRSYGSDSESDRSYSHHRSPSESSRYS
# Chain of UniProt Q12769 (Q12769 whole entry, looked up): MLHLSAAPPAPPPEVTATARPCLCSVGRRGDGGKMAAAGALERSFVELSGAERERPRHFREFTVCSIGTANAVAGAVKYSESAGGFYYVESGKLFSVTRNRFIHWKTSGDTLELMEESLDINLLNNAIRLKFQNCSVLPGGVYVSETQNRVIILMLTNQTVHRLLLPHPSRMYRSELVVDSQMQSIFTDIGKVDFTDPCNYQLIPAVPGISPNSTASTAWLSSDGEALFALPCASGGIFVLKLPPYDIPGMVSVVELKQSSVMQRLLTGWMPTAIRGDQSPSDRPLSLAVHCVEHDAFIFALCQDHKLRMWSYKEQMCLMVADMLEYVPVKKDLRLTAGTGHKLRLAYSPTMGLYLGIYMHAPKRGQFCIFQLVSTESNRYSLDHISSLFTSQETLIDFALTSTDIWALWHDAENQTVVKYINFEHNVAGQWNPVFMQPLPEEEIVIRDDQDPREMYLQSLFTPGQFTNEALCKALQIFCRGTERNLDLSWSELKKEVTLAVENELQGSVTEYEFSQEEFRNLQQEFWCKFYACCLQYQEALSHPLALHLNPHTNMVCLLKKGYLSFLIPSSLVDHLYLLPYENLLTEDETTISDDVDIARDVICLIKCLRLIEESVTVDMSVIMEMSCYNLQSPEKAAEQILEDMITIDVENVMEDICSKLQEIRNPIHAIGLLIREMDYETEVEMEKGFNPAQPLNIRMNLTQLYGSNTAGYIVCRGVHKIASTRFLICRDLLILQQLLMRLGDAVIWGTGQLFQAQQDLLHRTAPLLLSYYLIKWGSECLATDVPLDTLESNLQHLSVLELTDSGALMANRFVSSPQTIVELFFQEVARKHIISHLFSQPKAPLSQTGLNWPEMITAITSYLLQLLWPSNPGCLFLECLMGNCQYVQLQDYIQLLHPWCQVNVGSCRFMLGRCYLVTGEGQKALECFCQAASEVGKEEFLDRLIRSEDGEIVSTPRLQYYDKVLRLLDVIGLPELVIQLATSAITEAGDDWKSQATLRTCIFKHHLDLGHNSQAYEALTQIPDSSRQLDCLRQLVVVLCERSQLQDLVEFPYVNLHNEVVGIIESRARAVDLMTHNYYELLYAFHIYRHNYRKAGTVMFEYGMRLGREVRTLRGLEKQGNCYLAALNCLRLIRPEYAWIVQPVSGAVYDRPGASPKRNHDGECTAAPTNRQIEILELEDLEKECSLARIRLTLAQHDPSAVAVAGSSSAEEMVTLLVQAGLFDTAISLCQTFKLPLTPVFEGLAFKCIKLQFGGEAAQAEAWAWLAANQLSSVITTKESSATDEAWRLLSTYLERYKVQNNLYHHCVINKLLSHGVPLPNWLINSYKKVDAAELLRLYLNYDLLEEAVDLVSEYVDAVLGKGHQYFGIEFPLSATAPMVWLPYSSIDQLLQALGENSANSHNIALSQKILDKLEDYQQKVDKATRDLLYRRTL
# Chain of UniProt P40261 (P40261 whole entry, looked up): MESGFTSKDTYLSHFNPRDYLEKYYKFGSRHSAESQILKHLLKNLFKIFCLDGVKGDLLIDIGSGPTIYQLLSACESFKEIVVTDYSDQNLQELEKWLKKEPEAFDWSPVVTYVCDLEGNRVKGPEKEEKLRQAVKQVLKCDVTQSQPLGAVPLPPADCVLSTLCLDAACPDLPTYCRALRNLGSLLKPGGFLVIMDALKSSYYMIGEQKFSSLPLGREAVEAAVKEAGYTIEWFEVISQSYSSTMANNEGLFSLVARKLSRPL
# Chain of UniProt P53370 (P53370 whole entry, looked up): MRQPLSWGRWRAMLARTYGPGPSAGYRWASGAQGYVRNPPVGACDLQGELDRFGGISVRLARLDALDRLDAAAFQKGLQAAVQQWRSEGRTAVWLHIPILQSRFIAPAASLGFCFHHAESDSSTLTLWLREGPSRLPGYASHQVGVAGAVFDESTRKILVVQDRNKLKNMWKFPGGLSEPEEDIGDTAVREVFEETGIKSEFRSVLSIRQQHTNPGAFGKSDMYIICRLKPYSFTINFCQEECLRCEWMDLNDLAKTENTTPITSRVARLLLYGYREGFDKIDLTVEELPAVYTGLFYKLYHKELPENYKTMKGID
# Chain of UniProt Q9H6N6 (Q9H6N6 whole entry, looked up): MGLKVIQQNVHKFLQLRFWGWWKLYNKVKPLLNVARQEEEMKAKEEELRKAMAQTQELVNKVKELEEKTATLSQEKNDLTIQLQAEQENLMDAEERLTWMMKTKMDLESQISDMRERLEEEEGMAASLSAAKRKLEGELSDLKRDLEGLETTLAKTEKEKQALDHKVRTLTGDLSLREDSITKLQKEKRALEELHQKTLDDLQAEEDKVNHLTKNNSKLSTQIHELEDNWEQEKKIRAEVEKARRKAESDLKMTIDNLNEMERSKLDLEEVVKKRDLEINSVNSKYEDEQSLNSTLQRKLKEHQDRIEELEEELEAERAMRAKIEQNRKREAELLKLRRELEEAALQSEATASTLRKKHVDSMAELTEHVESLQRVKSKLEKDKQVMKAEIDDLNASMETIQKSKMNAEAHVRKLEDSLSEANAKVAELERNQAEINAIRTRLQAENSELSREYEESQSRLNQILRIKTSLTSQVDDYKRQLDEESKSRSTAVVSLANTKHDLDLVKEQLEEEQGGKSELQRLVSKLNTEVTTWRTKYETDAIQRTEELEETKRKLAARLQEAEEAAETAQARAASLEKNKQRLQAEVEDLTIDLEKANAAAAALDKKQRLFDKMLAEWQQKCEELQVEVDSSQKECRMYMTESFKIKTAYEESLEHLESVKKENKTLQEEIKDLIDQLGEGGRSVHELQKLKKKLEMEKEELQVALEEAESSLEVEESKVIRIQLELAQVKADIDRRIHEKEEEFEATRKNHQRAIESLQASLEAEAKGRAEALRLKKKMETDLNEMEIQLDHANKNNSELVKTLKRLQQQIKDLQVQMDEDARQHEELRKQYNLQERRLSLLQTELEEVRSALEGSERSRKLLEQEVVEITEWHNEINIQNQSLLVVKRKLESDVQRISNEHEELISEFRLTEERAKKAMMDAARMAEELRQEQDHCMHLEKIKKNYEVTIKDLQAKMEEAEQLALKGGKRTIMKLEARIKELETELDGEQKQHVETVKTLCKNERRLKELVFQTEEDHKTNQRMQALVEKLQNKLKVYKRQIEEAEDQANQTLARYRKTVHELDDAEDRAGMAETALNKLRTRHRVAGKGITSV
Target,log2 fold change [1],log2 fold change [2],log2 fold change [3],log2 fold change [4],log2 fold change [5],log2 fold change [6],log2 fold change [7],log2 fold change [8],log2 fold change [9],log2 fold change [10],log2 fold change [11],log2 fold change [12],log2 fold change [13],log2 fold change [14],log2 fold change [15],log2 fold change [16],log2 fold change [17],log2 fold change [18],log2 fold change [19],log2 fold change [20]
NUP160 (UniProt Q12769),0.006,0.037,0.023,0.017,-0.037,-0.01,0.083,0.002,0.018,0.062,-0.109,-0.62 (active),0.005,-0.049,-0.01,0.04,0.007,0.03,-0.033,0.014
NEDD4L (UniProt Q96PU5),0.015,-0.138,-0.046,0.01,-0.059,0.049,0.019,0.013,0.056,-0.021,-0.02,-0.425 (active),0.03,0.012,-0.015,-0.09,0.023,0.029,0.039,-0.099
MRPS22 (UniProt P82650),0.041,-0.029,0.022,-0.018,0.092,-0.024,0.037,0.049,0.032,-0.055,0.007,-0.05,0.125,0.004,-0.03,-0.068,0.004,-0.006,0.084,0.103
NDUFA6 (UniProt P56556),0.029,-0.082,0.1,0.125,-0.067,0.04,0.198,-0.064,0.047,0.035,-0.069,-0.252,0.098,0.115,-0.086,-0.089,0.081,0.116,-0.022,-0.072
NRF1 isoform 4 (UniProt Q16656),0.002,0.03,-0.015,0.051,-0.316,0.004,0.081,-0.007,0.042,0.034,-0.173,-0.501 (active),0.087,0.268,-0.056,0.035,0.08,0.1,-0.084,0.037
NASP isoform 2 (UniProt P49321),–,–,–,–,–,–,–,1.06,–,–,–,–,–,–,–,–,–,–,–,–
MSANTD2 (UniProt Q6P1R3),-0.024,–,–,–,0.239,-0.062,–,–,–,–,-0.071,–,–,-0.273,–,–,0.004,–,0.13,–
NUDT6 (UniProt P53370),–,0.049,0.064,0.075,-0.119,0.002,-0.037,-0.092,-0.027,–,0.177,0.041,-0.289,0.031,0.016,–,-0.055,–,-0.132,–
MORC2 (UniProt Q9Y6X9),–,–,-0.059,0.047,-0.046,–,0.208,0.231,0.026,-0.002,–,-0.8 (active),–,0.118,-0.347,–,–,0.106,–,–
NKTR (UniProt P30414),–,–,-0.041,–,–,–,-0.4,-0.045,0.532,0.042,–,-0.152,–,–,-0.102,–,–,0.39,–,–
NA (UniProt J3KR12),–,0.018,–,0.073,-0.283,–,–,-0.046,–,0,–,–,-0.021,0.079,–,–,–,0.148,–,–
NELFCD (UniProt Q8IXH7),–,–,0.02,0.18,0.094,0.15,0.051,–,0.167,0,–,-0.562 (active),0.244,-0.052,-0.044,-0.113,0.298,0.015,-0.05,0.226
MMADHC (UniProt Q9H3L0),–,0.001,-0.078,-0.078,–,0.067,-0.057,0.108,0.04,0.029,-0.024,-0.482 (active),0.087,–,-0.013,0.03,0.006,0.015,0.047,0.181
OSBPL2 (UniProt Q9H1P3),–,–,-0.203,–,–,–,0,-0.264,–,–,–,0.025,–,–,–,–,–,–,–,–
NDUFB1 (UniProt O75438),-0.087,–,-0.08,0.067,0.027,-0.001,0.065,0.025,-0.015,-0.009,-0.004,-0.08,-0.099,0.396 (active),-0.026,-0.102,0.006,0.009,–,0.282 (active)
NIPSNAP2 (UniProt C9J7B1),0.067,–,–,–,–,–,–,-0.182,–,0.01,–,–,–,–,–,–,–,-0.065,–,–
MOB2 isoform 3 (UniProt Q70IA6),–,-0.039,0.081,–,-0.149,–,0.018,0.163,0.061,-0.121,–,-0.231,0.207,-0.193,-0.036,-0.029,–,-0.004,–,-0.103
ORC3 (UniProt Q9UBD5),–,–,–,–,–,–,–,–,–,–,-0.167,–,–,–,–,–,–,–,–,–
NNMT (UniProt P40261),0.038,–,0.012,0.039,-0.082,0.011,-0.001,-0.093,-0.076,-0.04,0.003,-0.197,0.023,0.039,0.017,-0.068,-0.042,0.007,-0.025,-0.152
MYH16 (UniProt Q9H6N6),0.484,–,0.143,0.724 (active),–,0.155,0.216,0.12,-0.072,-0.069,–,0.077,0.156,–,0.029,-0.067,0.011,0.065,–,0.26
MITF (UniProt O75030),0.005,–,–,0.107,–,0.016,–,-0.281,-0.002,–,0.014,–,0.02,–,-0.051,0.044,-0.231,–,–,-0.046
NAP1L1 (UniProt B7Z9C2),–,–,–,0.14,–,-0.304,–,-0.109,-0.053,-0.002,-0.118,–,-0.008,–,-0.132,0,-0.244,0.146,-0.053,-0.152
